Laboratory results from PubChem BioAssay AID485297 (National Center for Advancing Translational Sciences (NCATS), 2010).
The campaign covered roughly 320,000 compounds. About 9,100 (2.8%) were called active. Not shown: some 3% with an inconclusive outcome. The sample holds actives, similar compounds and a random draw of the others, so the mix is not that of the screen. Calls follow the shape of the dose curve; as a rule, active = well fitted activation curve with a large enough effect; inconclusive = small, poorly fitted or top-dose-only effect; inactive = no such curve, though single readings can be large or run the other way.

Assay: qHTS Assay for Rab9 Promoter Activators; also: nearly all actives have a fitted effect of over 60% in size
Details: Huh7 Rab9 promoter-luciferase reporter, luminescence, 24 h; series mostly up to 9.22 µM
Method in brief: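 Cell-based reporter: Huh7 stable for Rab9 promoter-driven luciferase, plated in reduced-serum medium with 10% FBS at 1500 cells/well, compound-treated 24 h at 37 °C, luminescence read after 10 min reagent.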
Potency is read from the fitted curve at half-maximal effect.

Potency, inactive:
CCOc1cccc(NC(=O)CC#N)c1
O=C(O)c1cccc(S(=O)(=O)N2CC=C(c3ccccc3)CC2)c1
COc1cccc(CNC(=O)CN2C(=O)NC(Cc3ccccc3)(c3ccccc3)C2=O)c1 (stereo unspecified)
Cc1ccc(S(=O)(=O)N(C)C)cc1NC(=O)C(C)OC(=O)c1ccc2ccccc2n1 (stereo unspecified)
COc1ccc(NC(=O)COC(=O)c2n[nH]c3ccccc23)c(OC)c1
O=C(CSc1nc2ccccc2[nH]1)Nc1nc(-c2ccccc2)c(-c2ccccc2)o1
Cc1cnc(NC(=O)CSc2c(Cl)cccc2Cl)s1
CCOC(=O)N1CCN(C(=O)COc2ccc3oc4c(c3c2)CCCC4)CC1
N#Cc1ccc(C(=O)OCC(=O)NC(=O)NC2CCCCC2)cc1
CN(CC(=O)Nc1ccc(Cl)cc1)CC(=O)Nc1cccc2ccccc12
Cc1occc1-c1nnc(SCC(=O)NC2CCCCC2)o1
CCC(C)N(C(=O)CSc1nnnn1-c1ccccc1OC)C1CCS(=O)(=O)C1 (stereo unspecified)
CC(C#N)(NC(=O)CN1CCN(S(=O)(=O)c2cc(C(F)(F)F)ccc2Cl)CC1)C1CC1 (stereo unspecified)
C/C(CC(=O)Nc1cccc(F)c1)=N\NC(=O)C(=O)NC1CCCCC1
O=C(CN1CCN(S(=O)(=O)c2ccc(Cl)s2)CC1)N1CCCCC1
COC(=O)c1ccc(COC(=O)CNC(=O)c2cccc(OC)c2)o1
Cc1cc(NC(=O)COc2ccc([N+](=O)[O-])cc2)no1
O=C(c1ccc2nc(N3CCOCC3)sc2c1)N1CCN(c2ccc(Cl)cc2)CC1
O=C(COC(=O)c1ccc(O)cc1O)NNC(=O)c1cccs1
Cc1cc(O)cc(O)c1C(=O)Cc1cnn(-c2ccccc2)c1
Cc1cc(C)nc(N2CCC(C(=O)Nc3ccc4c(c3)OCCO4)CC2)n1
CCc1ccc(-c2nn(-c3ccccc3C)cc2C(=O)N2CCN(C3CCS(=O)(=O)C3)CC2)cc1 (stereo unspecified)
O=C(N/C(=C\c1ccc([N+](=O)[O-])cc1)C(=O)N1CCOCC1)c1cccc(Br)c1
CCOc1ccc(NC(=O)CN(C)C(=O)Cn2c(=O)cnc3ccccc32)cc1OCC
Cc1ccccc1C(=O)NC(=S)Nc1ccc(N2CCN(C(=O)c3ccccc3)CC2)cc1
C=CCn1c(SCC(=O)NC(=O)Cc2ccccc2)nc2ccccc2c1=O
CCc1ccccc1S(=O)(=O)Cc1ccc(C(=O)NCCc2ccccc2)o1
COc1ccccc1CNS(=O)(=O)c1cc(C(=O)NCc2ccccn2)c(Cl)cc1Cl
COc1ccc(-c2cc(C(=O)NCCCN3CCCC3=O)c3ccccc3n2)cc1OC
CN(CCOc1ccccc1)C(=O)c1cc(-c2ccco2)nc2ccccc12
CN(CC(=O)Nc1ccc(F)c(F)c1F)C(=O)C1CC(=O)N(C2CCCC2)C1 (stereo unspecified)
Cc1nc(C)c(C(=O)Nc2ccc(C)c(F)c2)o1
Brc1ccc(-c2csc(N/N=C/c3ccc4c(c3)OCO4)n2)cc1
Cc1nc(-c2ccc([N+](=O)[O-])cc2)c(-c2ccccc2)o1
CSc1ccccc1OCc1cc(C(=O)N(C)CCc2c(C)n[nH]c2C)no1
CSCCC(NC(=O)COc1ccccc1)C(=O)N(C)CC(=O)Nc1ccc(C)cc1 (stereo unspecified)
COc1ccc(-c2nn(-c3ccccc3)cc2/C=C\C(=O)Nc2ccc(C(=O)O)cc2)cc1
CN(c1ccccc1)S(=O)(=O)c1cccc(NC(=O)Cc2ccc(Cl)cc2)c1
O=C(/C=C\c1ccc2c(c1)OCO2)NC1(C(=O)Nc2ccc3c(c2)OCCO3)CCCCC1
CCc1cc(C(=O)Nc2nnc(C3CC3)s2)sc1C
CCOC(=O)c1c(CNCc2ccccc2F)c2sc(C)cc2n1C
NC(=O)c1ccsc1NC(=O)COC(=O)COc1ccc(C=O)cc1
Cc1cnc(NC(=O)C2CCCC2)s1
O=C1c2ccccc2C(=O)N1CCC#Cc1ccc2cc(C3(O)CCCCC3)oc(=O)c2c1
Cc1cc(NC(=O)COn2nnc3ccccc32)no1
COc1ccc2cc(C3=CC(=O)C[C@H](c4ccc5c(c4)OCO5)C3)ccc2c1
COc1ccc(/C(O)=C2/C(=O)C(=O)N(c3nc(C)c(C)s3)C2c2ccco2)cc1 (stereo unspecified)
Cc1ccn(CCC(=O)N2c3ccccc3CC2C)n1 (stereo unspecified)
CCN(CC)S(=O)(=O)c1ccc(N2CCOCC2)c(NC(=O)c2ccc(=O)n(C)n2)c1
Cc1ccc(S(=O)(=O)NCCNC(C)c2ccc(Br)cc2)cc1 (stereo unspecified)
COc1ccccc1S(=O)(=O)NCc1ccc(C(=O)N(C)Cc2ccc(F)cc2)cc1
O=C(COC(=O)Cc1ccccc1F)NCCc1ccccc1
COc1ccc(C)cc1NC(=O)CCCN1C(=O)NC(C)(C)C1=O
NC(=O)Cc1ccc2c(c1)[nH]c1ccccc12
COc1cc(OC)c(N2CC(C(=O)Nc3cc(Cl)ccc3N3CCOCC3)CC2=O)cc1Cl (stereo unspecified)
Cc1[nH][nH]c(=O)c1N=Nc1ccccc1
O=C1c2cccc3c([N+](=O)[O-])ccc(c23)C(=O)N1CC1CCCO1 (stereo unspecified)
Cc1cc(C)nc(N/N=C/c2c(C)oc3ccccc23)n1
Cc1cccc(NS(=O)(=O)c2ccc(C)c(C(=O)NCC(c3ccccc3)N(C)C)c2)c1 (stereo unspecified)
COc1cc(OC)cc(C(=O)NCC(=O)OCc2csc(-c3ccccc3)n2)c1
COc1ccc(C2=NN(c3nc4ccccc4s3)C(=O)C2)cc1
Cc1ccc(C(=O)NNC(=O)c2cc3cc4ccccc4nc3s2)cc1
CN(CCO)Cc1csc2ccc(Br)cc12
COc1ccc(C(=O)CSc2nnnn2C)c(OC)c1
O=C(C(=O)N1CCc2ccccc2C1)N1CCc2ccccc2C1
CCOC(=O)N1CCN(S(=O)(=O)c2ccc3c(c2)C(C)C(=O)N3)CC1 (stereo unspecified)
CCC1(C)CC(=O)NC1=O (stereo unspecified)
Cc1ccc(CC(=O)Nc2ccc(S(=O)(=O)N3CCOCC3)cc2)cc1C
CCn1c(SCC(=O)Nc2ccc3c(c2)OCCO3)nnc1-c1ccncc1
Cn1c(CC(=O)Nc2ccccc2)nnc1SCC(=O)c1ccccc1
CSc1ccccc1C(=O)OCC(=O)N1CCN(C(C)=O)CC1
NC(=O)C1CCN(C(=O)c2ccc(F)c(S(=O)(=O)N3CCOCC3)c2)CC1
CN(CC(=O)Nc1ccc(Cl)c(C(F)(F)F)c1)C(=O)CCC(=O)c1ccccc1
Cc1nnc(NC(=O)c2ccc3nccnc3c2)s1
O=C(Nc1cccc(-n2cnnn2)c1)c1cccnc1
CC(C)CN(C(=O)CSc1nncn1C)C1CCS(=O)(=O)C1 (stereo unspecified)
O=C(CSc1nnc(CN2CCCC2)n1-c1ccc(F)cc1)c1ccc2c(c1)OCO2
CCc1nc(SCC(=O)NNC(=O)c2ccc(C)cc2)c2ccccc2n1
Cc1nonc1C1CCCN1C(=O)c1cc(COc2cccc(C(F)(F)F)c2)on1 (stereo unspecified)
Brc1ccc(-c2csc(N/N=C/c3cccnc3)n2)cc1
CCOCc1c(C(=O)N2CCN(Cc3ccc(Br)s3)CC2)oc2ccccc12
CC1CCCCC12NC(=O)N(CC(=O)Nc1ccc(S(=O)(=O)Nc3ncccn3)cc1)C2=O (stereo unspecified)
O=C(COC(=O)CCCSc1nc2ccccc2[nH]1)Nc1ccc(Oc2ccccc2)cc1
Cc1ccc(NC(=O)CCN2C(=O)c3ccccc3C2=O)cc1C
CC(=O)c1sc(N)nc1C
N#CC1(NC(=O)COC(=O)CCN=C2NS(=O)(=O)c3ccccc32)CCCCC1
COc1ccc(S(=O)(=O)N2CCOCC2)cc1NC(=O)CC1CC2CCC1C2 (stereo unspecified)
COc1ccc(C2=NN(C(=O)CSc3nnnn3C)C(c3ccco3)C2)cc1 (stereo unspecified)
CCCc1ccc(OCCNC(=O)c2ccco2)cc1

Potency, active:
Clc1ccc(-c2cc(-c3ccccn3)on2)c(Cl)c1 100 nM
O=C(Nc1ccon1)c1sc2ccccc2c1Cl 3160 nM
Brc1ccc(-c2noc(-c3ccccc3)n2)o1 1260 nM
c1c2c(cc3sc(N4CCCCC4)nc13)OCCO2 355 nM
CN1CCN(c2ccc(NC(=O)c3ccc4c(c3)OCCO4)cc2Cl)CC1 2000 nM
CN1CCN(c2ccc(NC(=O)c3ccccc3)cc2)CC1 1580 nM
C/C(=N\NC(=O)c1ccccc1F)c1ccccn1 316 nM
Cc1ccc2nc(-c3ccc(SCC(=O)Nc4cc(C)on4)nc3)[nH]c2c1 3980 nM
O=C(NNC(=S)Nc1ccc(Br)cc1Cl)c1ccco1 2820 nM
CC(C)c1ccc(NC(=S)NC2CC3C=CC2C3)cc1 (stereo unspecified) 2820 nM
Nc1c(C(=O)c2cccs2)sc2nsc(SCCN3CCCCC3)c12 2510 nM
NC(=O)CSc1nnc(NC(=O)c2ccc3ccccc3c2)s1 2820 nM
COCC1CCCN(Cc2nc(-c3ccc4c(c3)OCO4)no2)C1 (stereo unspecified) 3160 nM
Cc1ccc(C(=O)NNC(=O)c2ccc3c(c2)OCCO3)cc1 3980 nM
C(=N\Nc1ccc2ccccc2n1)/c1ccc2c(c1)OCO2 100 nM
Cc1cc(C)nc(Nc2n[nH]c(-c3ccccc3N)n2)n1 501 nM
CCOc1ccc(-c2nnc(-c3ccco3)o2)cc1 355 nM
CC(=O)Nc1ccc(/C=N/NC(=O)c2cccs2)cc1 1260 nM
COc1ccc(/C=C/c2noc(-c3ccccc3OC(C)=O)n2)cc1 2240 nM
C1=C(CCNc2ncnc3c2cnn3-c2ccccc2)CCCC1 2820 nM
O=C(c1cc(COc2c(F)cccc2F)on1)N1CCSCC1 3160 nM
COc1ccc(/C=N/Nc2nc3ccccc3o2)cc1OC 1000 nM
